This is a sample that favours compounds with a hit; in the whole collection about 3.5% have one here.
Autofluor counter: compound fluorescence in toxin protease inhibitor counterscreen; compound autofluorescence counterscreen, microsphere flow cytometry; hits give high values; fluorescence intensity (no concentration beside the values); 360,000 compounds, 3.1% hits; in the data active means fluorescence intensity above about 16000; inconclusive means no clear call, values can overlap the other calls
Anthrax LF inh2: Bacillus anthracis LF protease inhibitors, primary screen, biochemical, multiplex microsphere, MLPCN library; multiplex microsphere protease cleavage assay; inhibition, % at 10 µM; AID 588501, 2011; 360,000 compounds, 0.12% hits; Lethal factor (Bacillus anthracis), P15917
Target sequence (P15917 whole entry, looked up): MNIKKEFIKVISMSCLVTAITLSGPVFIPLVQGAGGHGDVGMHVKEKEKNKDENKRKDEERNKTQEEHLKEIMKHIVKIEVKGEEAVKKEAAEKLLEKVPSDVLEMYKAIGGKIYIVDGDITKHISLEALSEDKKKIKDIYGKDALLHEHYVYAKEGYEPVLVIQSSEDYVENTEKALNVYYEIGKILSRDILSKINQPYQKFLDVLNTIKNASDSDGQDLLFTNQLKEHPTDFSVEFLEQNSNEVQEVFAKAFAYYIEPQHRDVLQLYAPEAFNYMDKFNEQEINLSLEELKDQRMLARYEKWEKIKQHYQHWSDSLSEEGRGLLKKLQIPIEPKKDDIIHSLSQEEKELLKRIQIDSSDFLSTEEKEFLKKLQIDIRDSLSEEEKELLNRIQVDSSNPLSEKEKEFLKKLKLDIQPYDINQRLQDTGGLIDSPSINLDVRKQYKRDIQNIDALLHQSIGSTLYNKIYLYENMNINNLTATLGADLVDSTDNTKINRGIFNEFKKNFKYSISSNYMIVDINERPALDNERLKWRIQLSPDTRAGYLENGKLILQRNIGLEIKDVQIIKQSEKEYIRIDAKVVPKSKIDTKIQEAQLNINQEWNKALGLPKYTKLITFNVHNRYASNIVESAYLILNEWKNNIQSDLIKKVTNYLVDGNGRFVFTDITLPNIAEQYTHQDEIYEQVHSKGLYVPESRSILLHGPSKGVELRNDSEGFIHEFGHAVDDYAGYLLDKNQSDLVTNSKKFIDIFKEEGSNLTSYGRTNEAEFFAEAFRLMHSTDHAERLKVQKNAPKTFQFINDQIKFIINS
BoNT-F LC inh: BoNT/F light chain protease inhibitors, primary screen, biochemical, flow cytometry, MLPCN library. 360,000 compounds, 0.22% hits. inhibition, % at 10 µM. AID 588497, 2011. Multiplex microsphere protease cleavage assay. Botulinum neurotoxin type F light chain protease (Clostridium botulinum); in the data active means inhibition above about 35%, passing the limit was not always enough; inconclusive means no clear call, values can overlap the other calls
BoNT A protease: BoNT/A light chain protease inhibitors, primary screen, biochemical, flow cytometry, MLPCN library; Botulinum neurotoxin type A light chain protease (Clostridium botulinum A str. ATCC 3502); multiplex microsphere protease substrate cleavage; inhibition, % at 10 µM; 360,000 compounds, 0.17% hits; AID 588499, 2011
Of the large screens only hits and unclear results are named; the others gave an inactive call. Unless noted, no stated cut-off is given here; in the data, active means inhibition above about 30%; inconclusive means no clear call, values can overlap the other calls; inactive means below that.

CCn1cc(CNC(=S)Nc2cccc(Cl)c2C)cn1	none
Cc1ccc(N2CSC3=C(C#N)C(c4cccs4)CC(=O)N3C2)cc1 (stereo not drawn)	none
COc1ccc(CC(=O)OCC(=O)Nc2cc(Cl)ccc2C)cc1	none
O=c1[nH]c(C2CCN(S(=O)(=O)/C=C/c3ccccc3)CC2)nc2c1nnn2Cc1ccccc1	none
COc1ccc(NC(=O)CC2(CC(=O)O)CCCC2)cn1	none
COc1ccc(-c2cc(-c3ccccc3)nc(NN)n2)cc1OC	none
O=C(NC(Cc1ccccc1)C(=O)O)c1ccc(S(=O)(=O)N2CCCC2)cc1 (stereo not drawn)	none
CCOC(=O)c1cnn(-c2cccc(Cl)c2)c1N	Autofluor counter 16767
CCCC(=O)NC1=C(C#N)C2(CCCC2)Cc2ccccc21	Autofluor counter 17626, BoNT A protease inconclusive
Cc1ccc(S(=O)(=O)NC(CC(C)C)C(=O)N2CCCC2)cc1 (stereo not drawn)	none
O=C(NCc1ccc2c(c1)OCO2)C1CCN(S(=O)(=O)N2CCCCC2)CC1	none
Cc1ccc2c(c1)CCCN2C(=O)c1ccc2c(c1)OCO2	Autofluor counter 23514
CC(=O)c1cccc(NC(=O)c2ccc(-c3c(C)noc3C)c3ccoc23)c1	none
COc1cccc(N=c2oc3ccc(OC)cc3cc2-c2nc3ccccc3[nH]2)c1	none
Cc1nn(-c2ccccc2)c(C)c1/C=N/N1CCN(c2ccccc2)CC1	Autofluor counter 20444
Cc1ccc(C(=O)CSc2n[nH]c(-c3ccco3)n2)cc1C	Autofluor counter 17185
COc1ccc(/C=N/NC(=S)Nc2ccccc2)cc1COc1cccc(C)c1C	none
Cc1ccc2nc(C3CCN(C(=O)NCc4ccccc4)CC3)[nH]c2c1	Autofluor counter 17071
O=C(O)Cn1nnnc1SCC(=O)Nc1ccccc1F	none
NC(=O)Cn1nnc(-c2ccc(C(F)(F)F)cc2)n1	Autofluor counter 21710, BoNT A protease inconclusive
CS(=O)(=O)Nc1ccc(Cc2ccc(NS(C)(=O)=O)cc2)cc1	Autofluor counter 20871
CC(C)OC(=O)CSc1nnc(Cc2ccccc2)n1Cc1ccco1	Autofluor counter 19241
Cc1cc(N2CCCCCC2)nc2ccc(F)cc12	Autofluor counter 19022
O=C(O)C(c1ccccc1)N1C(=O)/C(=C\c2ccc(-c3ccc(Br)cc3)o2)SC1=S (stereo not drawn)	BoNT A protease 65
C=CCn1c(COc2ccc(OC)cc2)nnc1SCn1nnc2ccccc2c1=O	none
O=C(Nc1ncc2c(n1)-c1ccccc1OC2)c1ccc(Cl)cc1Cl	Autofluor counter 16392
Cc1nc2ccccc2c(=O)n1/N=C/C=C/c1ccccc1	BoNT-F LC inh inconclusive
Cc1nn(-c2ccccc2)c(N2CCCC2)c1/C=N/O	Autofluor counter 24403
O=C(Nc1ccc2c(c1)OCO2)c1c(F)c(F)c(F)c(F)c1F	Autofluor counter 18127
CCN(C(=O)COC(=O)c1ccc[nH]c1=O)c1cccc2ccccc12	none
COc1ccc2c(Cl)c(C(=O)N/N=C/c3c(C)[nH]c4ccccc34)sc2c1	Autofluor counter 20361, BoNT A protease 36
COc1ccc(C(=O)CSc2n[nH]c(-c3ccco3)n2)cc1	Autofluor counter 17016
CCOC(=O)c1oc2ccccc2c1NC(=O)c1ccc(S(=O)(=O)N(C)C)cc1	Autofluor counter 20341
O=C1CCC(C(=O)OCC(=O)c2c[nH]c3ccccc23)=NN1	none
COCCn1c(N2CCN(c3ccc(OC)cc3)CC2)nc2c1c(=O)n(C)c(=O)n2C	Autofluor counter 17764
CC1C(c2ccccc2)C(C#N)(C#N)C2(C#N)C(=O)NC1(N)C2C (stereo not drawn)	Autofluor counter 37669
Cc1c2n(c3ccccc13)CCN(C)C2	none
CNc1ccc(-c2cccc([N+](=O)[O-])c2)cn1	none
COc1ccc(Cl)cc1C(=O)Nn1cnnc1	BoNT-F LC inh inconclusive
CC1(C)CSC(C)(C)C(=O)N1	none
CCOC(=O)c1ccc(S(=O)(=O)N2CCN(C(=O)c3cccc(S(=O)(=O)N4CC(C)OC(C)C4)c3)CC2)cc1 (stereo not drawn)	none
CC(=O)Nc1nc(COc2ccccc2)cs1	none
O=C(COc1ccccc1)NCC1CCCO1 (stereo not drawn)	none
CCOC(=O)Cn1c(=NC(=O)c2cc(-c3cccs3)nc3ccccc23)sc2cc(S(N)(=O)=O)ccc21	none

Screening data deposited in PubChem by NMMLSC.
